Experiment [1] in a line: growth inhibition of DIPG glioma cells, dose response, cell-based, SU-DIPG-XVII, MIPE5.0, CellTiter-Glo, qHTS (AID 1347060).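 On AC50: cells exposed to compound for 48 hours before viability readout.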 The note with it: SU-DIPG-XVII viability, CellTiter-Glo ATP luminescence. Background: Cellular ATP, detected with luciferase, serves as a proxy for viable cell number.
Experiment [2] in a line: growth inhibition of DIPG glioma cells, dose response, cell-based, SU-DIPG-XIII, MIPE4.0, CellTiter-Glo, qHTS (AID 1347061; cut-off not given, nearly all actives have AC50 up to about 37 µM;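 further: cells exposed to compound for 48 hours before readout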). The following applies: SU-DIPG-XIII viability, CellTiter-Glo ATP luminescence.
The nature of experiment [3]: growth inhibition of DIPG glioma cells, dose response, cell-based, JHH-DIPG-1, MIPE4.0, CellTiter-Glo, qHTS (AID 1347062; cut-off not given, nearly all actives have AC50 up to about 27 µM;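 on AC50: cells exposed to compound for two days before readout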). The following applies: JHH-DIPG-1 viability, CellTiter-Glo ATP luminescence.
A short description of experiment [4]: growth inhibition of DIPG glioma cells, dose response, cell-based, SU-DIPG-IV, MIPE4.0, CellTiter-Glo, qHTS (AID 1347063; cut-off not given, nearly all actives have AC50 up to about 30 µM;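 further: compound exposure lasted 48 hours before the viability readout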). The following applies: SU-DIPG-IV viability, CellTiter-Glo ATP luminescence.
Experiment [5] is described as follows: growth inhibition of DIPG glioma cells, dose response, cell-based, SU-DIPG-XIII, MIPE5.0, CellTiter-Glo, qHTS (AID 1347064; cut-off not given, nearly all actives have AC50 up to about 23 µM;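 on AC50: cells exposed to compound for 48 hours before the viability read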). The note with it: SU-DIPG-XIII viability, CellTiter-Glo ATP luminescence.
A short description of experiment [6]: viability loss in pontine glioma line – cell-based, SU-DIPG-XXV, MIPE5.0, CellTiter-Glo, qHTS, dose response (AID 1347065).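 Further: cells exposed to compound for 48 hours before ATP readout.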 The following applies: CellTiter-Glo ATP luminescence.
Experiment [7] can be described thus: JHH-DIPG-1 glioma cell viability, MIPE5.0 library, CellTiter-Glo luminescence, qHTS (AID 1347067).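 Further: cells exposed to compound for 48 hours before readout.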 The note with it: JHH-DIPG-1 glioma viability, CellTiter-Glo ATP luminescence.
A short description of experiment [8]: SU-DIPG-XXV glioma cell viability, MIPE5.0 library, qHTS (AID 1347068; cut-off not given, nearly all actives have IC50 up to about 30 µM;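 on IC50: cells exposed to compound for 48 hours before viability readout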). A general note: In qHTS, concentration-response curves come from the screen itself.
Experiment [9] in a line: SU-DIPG-VI glioma cell viability, MIPE4.0 library, CellTiter-Glo luminescence, qHTS (AID 1347066; cut-off not given, nearly all actives have AC50 up to about 30 µM;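 further: cells exposed to compound for 48 hours before readout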). The following applies: CellTiter-Glo ATP luminescence.
The nature of experiment [10]: modifiers of HSF1 nuclear foci, imaging, Selleck Cancer Library (AID 1347162; in the data active means plate-normalised HSF1 focus index below about 0.46). The note with it: human cells, at 10 µM; SSMD: measured here: HSF1 foci SSMD mean; cell count: measured here: cell number; plate-normalised HSF1 focus index: stronger effect = lower value.
The nature of experiment [11]: sensitizers of A549 cells to miR-34 induction, primary screen, imaging, A549 dox-inducible miR-34, nuclei and caspase counts (AID 1347080;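 active means compounds whose cell count with miR-34 switched on is under 0.7 times the count with it off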). The following applies: A549 miR-34 inducible, Hoechst nuclei count, 48 h.
Experiment [12] is described as follows: survival rescue of mitochondrial mutant cells in low glucose, primary screen, MELAS cybrids, Rieske KO mouse fibroblasts, CellTiter-Glo (AID 1508586;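 active means mean z-score across replicates of 1.96 or higher in either the MELAS or the Rieske mutant cell line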;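 further: z relative to plate mean and SD of compound and empty wells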).

Inconclusive results are not listed. Active and inactive are the calls of the source. Unless noted, cut-off not given; nearly all actives show AC50 up to about 26 µM.

By AC50 is commonly meant the concentration at which the activity in the assay is half-maximal. As a reminder, the IC50 is the concentration needed to halve the response being measured. Take `NC(=O)Nc1cc(-c2ccc(CN3CCOCC3)cc2)sc1C(N)=O`: the concentration at half-maximal activity (AC50) in [1] is 1.32 µM (active); in [2], 18.7 µM (active); in [3], 20.9 µM (active); in [4], 16.6 µM (active); in [5], 13.2 µM (active); in experiment [6], 0.934 µM (active). The AC50 in [7] is 5.25 µM (active). In [8], the IC50 is 2.95 µM (active).
In the case of `CN(C)C(N)=NC(=N)N`, the outcome in experiment [1], in experiment [2], in experiment [3], in experiment [4], in experiment [5] and in experiment [6] was inactive. In addition, the call in experiment [9] and in experiment [8] was inactive.
As for `COc1cc2ncnc(Nc3ccc(F)c(Cl)c3)c2cc1NC(=O)/C=C/CN1CCCCC1`, the AC50 is 14.8 µM (active) in experiment [1]; 18.7 µM (active) in [3]; 20.9 µM (active) in [4]; 18.6 µM (active) in experiment [5]; 9.34 µM (active) in experiment [6]; 20.9 µM (active) in experiment [9]. Moreover, the compound was called inactive in experiment [2]. Besides, the IC50 in experiment [8] was 10.5 µM (active). Besides, the SSMD in experiment [10] worked out at 1.69. Also, the cell count in [10] amounted to 6970. Also, in experiment [10], the plate-normalised HSF1 focus index is 1.09 (inactive).
For `Nc1ncnc2ccccc12`, the result in experiment [1], in experiment [2], in experiment [3], in experiment [4], in experiment [5] and in experiment [6] was inactive. For the same compound, the call in [7] and in [8] was inactive.
As to `COc1ccc(-n2nc(C(N)=O)c3c2C(=O)N(c2ccc(N4CCCCC4=O)cc2)CC3)cc1`, the result in experiment [1], in [2], in experiment [3], in [4], in experiment [5] and in [6] was inactive. Further, the compound was classed as inactive in [9] and in [7]. Also, the fold change was 0.908 (inactive) in experiment [11] (stronger effect = lower value, cell number ratio, induced over uninduced) and 0.921 in experiment [11] (measured here: relative caspase fold change +Dox/-Dox). The cell count is 8080 in experiment [11] (measured here: total cells with miR-34 induction, stronger effect = lower value) and 8900 in [11] (measured here: total cells without miR-34 induction). The z-score in [12] (MELAS cybrid survival, CellTiter-Glo 48 h, stronger effect = higher value) is -0.515 (inactive); in experiment [12] (Rieske KO mouse fibroblast survival, CellTiter-Glo 72 h) it was -0.309.
Regarding `Cc1ccc(-c2ncn(-c3ccc(Nc4nccc(-c5cccc(N6CCOCC6)c5)n4)cc3)n2)cn1`, the AC50 in experiment [1] is 2.35 µM (active); in experiment [2], 0.0833 µM (active); in experiment [3], 0.0935 µM (active); in experiment [4] it was 0.118 µM (active); in experiment [5], 2.63 µM (active); in [6], 2.95 µM (active). In experiment [7], the AC50 is 2.63 µM (active). Further, the concentration for half-maximal inhibition (IC50) in [8] was 16.6 µM (active).
For the compound `CC[C@H]1OC(=O)[C@H](C)C(=O)[C@H](C)[C@@H](O[C@H]2O[C@H](C)C[C@H](N(C)C)[C@H]2O)[C@](C)(OC)C[C@@H](C)C(=O)[C@H](C)[C@H]2N(CCCCn3cnc(-c4cccnc4)c3)C(=O)O[C@]12C`, the AC50 in experiment [1] is 26.3 µM (active). In addition, the result in experiment [2], in experiment [3], in experiment [4], in [5], in experiment [6] and in [7] was inactive.
